Screening data deposited in PubChem BioAssay by several laboratories.
FXN GAA850 act: activators of GAA850 frataxin (FXN) promoter; HEK293 lucGAA850 FXN promoter luciferase reporter, 24 h; percent of 10 µM SAHA response; activation, % at 6 µM; actives 0.56% (n = 360,000);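 active = activation above the average of all compounds screened plus 3 SD, cutoff fixed separately per campaign, cut at about 7.5% in these data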;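 also: 0% = DMSO wells and 100% = 10 µM SAHA wells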
esBAF inh: inhibitors of esBAF chromatin remodeling in mouse ES cells; Bmi1-luciferase knock-in reporter, 24 h; 100% = twice the neutral-well signal; reporter increase, % at 12.5 µM; actives 2% (n = 350,000); AID 602393; in the data active = activation above about 40%; inconclusive = no clear call, values can overlap the other calls;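 also: 0% = median of the plate's neutral control wells and 100% = double that signal; a rise in the Bmi1 reporter signal indicates esBAF inhibition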
MITF act: activators of MITF-driven TRPM1 promoter activity in SK-MEL-5 cells; actives 0.75% (n = 300,000); activation, % at 12.5 µM; AID 588334; SK-MEL-5 TRPM1-promoter luciferase, 24 h; % of positive control, neutral wells = 0;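 active = mean activation of at least 80% with every replicate also reaching 80%; inconclusive = mean reaches 80% but some replicate falls short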;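 also: 0% = neutral control wells and 100% = parthenolide positive control wells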
Wnt bcat act: activators of Wnt/beta-catenin signaling; Wnt/beta-catenin reporter cell assay, activator, plate reader; activation, % at 9.35 µM; actives 1.2% (n = 300,000); AID 743398; in the data active = activation above about 30%, passing the limit was not always enough; inconclusive = no clear call, values can overlap the other calls;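 also: 0% = neutral control wells and 100% = positive control wells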
* hit, by the source's call; ? = inconclusive; nt = no result given. In the library only some 2.8% were active in any assay of this set; here they are far more common.

SMILES	FXN GAA850 act	esBAF inh	MITF act	Wnt bcat act
Cc1ccc(/C=C/C(=O)c2ccccc2)cc1	2.3	15.5	97.3*	nt
C[C@H](CO)N1C[C@H](C)[C@H](CN(C)C(=O)NC2CCCCC2)Oc2ccc(NS(=O)(=O)c3ccccc3)cc2C1=O	nt	-3.0	nt	nt
Cc1cc2nn(-c3ccccc3)nc2cc1NC(=O)c1cccs1	2.2	nt	48.5	30.9*
O=S(=O)(Cc1cc(-c2ccccc2Cl)no1)c1ccccc1	4.5	53.2*	89.9*	-1.7
C(=N\Nc1nc2ccccc2[nH]1)/c1cccc2cccnc12	-10.1	nt	nt	37.3*
C[C@@H]1CN([C@H](C)CO)S(=O)(=O)c2ccc(Br)cc2O[C@@H]1CN(C)C(=O)CN(C)C	nt	-1.1	nt	nt
Cc1ccc(SCc2cn3ccccc3n2)cc1	1.5	38.5	96.4*	32.6*
COc1ccc(C2=NN(c3ccccc3)C(c3ccc(OC)c(OC)c3)C2)cc1 (stereo unspecified)	6.0	46.5*	84.3*	5.1
C[C@@H]1CN([C@@H](C)CO)C(=O)c2cc(NC(=O)C3CCCCC3)ccc2O[C@@H]1CN(C)S(=O)(=O)c1cn(C)cn1	nt	-2.1	nt	nt
COc1ccc(-c2ccc(C(=O)NC3CCCCC3)c3occc23)c(C)c1	-1.1	28.2	nt	0.7
COc1cc(CC(=O)O)c([N+](=O)[O-])cc1OC	1.4	nt	-11.9	-2.1
Cn1cccc1C(=O)C(=O)Nc1ccc(Cl)cc1	1.8	13.1	nt	9.5
CC1SCC(=NOCc2ccccc2)CS1 (stereo unspecified)	5.4	nt	nt	48.5*
C[C@H](CO)N1C[C@H](C)[C@H](CN(C)C(=O)NC2CCCC2)Oc2ncc(/C=C/c3ccccc3)cc2C1=O	nt	-1.1	nt	nt
CCOC(=O)N1CCN(C(=O)c2ccc3nc(N4CCC(C)CC4)sc3c2)CC1	6.4	57.7*	10.7	nt
O=S(=O)(c1cccs1)N1CCN(Cc2nc3ccccc3s2)CC1	4.1	-3.7	nt	36.1*
CCOC(=O)/C=C1/SCC(=O)N1CC(=O)Nc1cccc(F)c1	1.3	-2.5	1.6	4.8
COc1ccccc1NC(=O)C(=O)N/N=C(\C)CC(=O)Nc1ccccn1	-1.4	-9.5	-4.9	-0.5
COc1ccc(C(=O)/C=C/c2ccccc2)c(O)c1	3.0	27.4	nt	-0.1
O=C(Nc1ccc(SC(F)F)cc1)c1ccc(F)cc1	3.3	nt	86.8*	16.8
Cc1ccc(C2C(C(=O)c3cccs3)=C(O)C(=O)N2c2cccc(C)n2)cc1 (stereo unspecified)	0.8	nt	nt	33.5*
CCCC(=O)Nc1ccc2c(c1)C(=O)N(C)[C@@H]1CC[C@@H](CC(=O)NCC3CC3)O[C@@H]1CO2	nt	-6.5	nt	nt
Cn1ncc2cc(NC(=S)NC(=O)c3ccccc3)ccc21	2.5	47.5*	58.1	nt
C[C@@H]1CN([C@@H](C)CO)C(=O)c2cc(NS(=O)(=O)c3cn(C)cn3)ccc2O[C@H]1CN(C)CC1CCCCC1	nt	-1.9	nt	nt
CCOC(=O)c1sc2nc3c(cc2c1N)COC(C)(C)C3	4.3	nt	?	53.2*
SMILES	FXN GAA850 act	esBAF inh	MITF act	Wnt bcat act
C[C@H]1CN([C@@H](C)CO)S(=O)(=O)c2ccc(C#CC3(O)CCCC3)cc2O[C@H]1CN(C)C(=O)Cc1ccccc1	nt	7.5	nt	nt
C[C@@H]1CN([C@@H](C)CO)C(=O)c2cccc(NS(=O)(=O)c3cn(C)cn3)c2O[C@H]1CN(C)Cc1ccncc1	nt	-5.5	nt	nt
CCOC(=O)c1c(C)oc2c1c(C(c1ccccc1)N1CCOCC1)c(O)c1ccccc12 (stereo unspecified)	0.4	46.7*	68.4	40.2*
Cc1cc2ncc(-c3ccccc3)nc2cc1C	4.3	-11.6	37.0	44.8*
O=C(/C=C/c1cccs1)Nc1ccc([N+](=O)[O-])cc1	1.8	nt	67.8	31.0*
Cn1cc(Br)c(C(=O)NNC(=O)c2ccc(Cl)cc2)n1	2.8	30.4	18.6	51.3*
CNC(=O)C[C@H]1CC[C@H]2[C@@H](COc3ccc(NC(=O)c4cc(F)cc(F)c4)cc3C(=O)N2C)O1	nt	-3.0	nt	nt
O=C(Nc1ccccn1)c1ccc(Cl)c(S(=O)(=O)N2CCOCC2)c1	2.2	nt	-3.1	-2.5
Cn1nc(-c2ccc(Cl)cc2)cc1NC(=O)CC(C)(C)CC(=O)O	3.5	nt	nt	40.8*
Cc1cc(C)cc(Oc2coc3cc(OC(=O)c4cccnc4)ccc3c2=O)c1	-4.0	nt	-1.9	-1.4
N/C(=N\OC(=O)Cc1ccc(Cl)cc1)c1ccccn1	2.6	46.9*	78.0	nt
C[C@@H]1CN([C@@H](C)CO)C(=O)c2cccc(NC(=O)Nc3ccc(C(F)(F)F)cc3)c2O[C@H]1CN(C)Cc1ccc(Cl)c(Cl)c1	nt	1.0	nt	nt
O=C(Nc1nc2cc3c(cc2s1)OCO3)C1CCCCC1	4.5	nt	75.5	32.1*
O=C(Nc1ccc(Br)cc1F)c1ccc2nsnc2c1	2.9	?	128.5*	20.8
COc1ccc(Nc2oc(-c3ccc(OC)cc3)nc2C#N)cc1	2.5	nt	nt	32.2*
c1ccc(SCc2nc(-c3cccnc3)no2)cc1	0.2	13.4	108.5*	nt
C[C@@H]1CCCCO[C@@H](CN(C)CC2CCCCC2)[C@@H](C)CN([C@@H](C)CO)C(=O)c2cc(NC(=O)C3CCCCC3)ccc2O1	nt	7.5	nt	nt
O=C(C[C@@H]1CC[C@@H]2[C@H](COC[C@@H](O)CN2C(=O)Nc2ccc(Cl)c(Cl)c2)O1)NCc1ccncc1	nt	-1.4	nt	nt
CC1CCN(c2ccc(C(=O)NCc3cccs3)cn2)CC1	1.9	58.7*	76.6	nt
Cc1cccnc1NC(=S)Nc1ncccc1C	5.7	38.3	101.3*	28.4
O=C(CNC(=O)c1ccc2ccccc2c1)NC1CCCCC1	1.6	20.6	11.2	13.1
Cc1cccc(/C(N)=N/OC(=O)c2ccc(F)cc2)c1	2.8	nt	36.9	28.8
O=C(Nc1nnc(-c2ccc3c(c2)OCCO3)o1)C1CCCCC1	2.5	nt	58.3	33.3*
O=C(C[C@H]1CC[C@H](NC(=O)c2cccc(F)c2)[C@@H](CO)O1)NCc1ccccc1	nt	-4.1	nt	nt
C[C@@H]1CN([C@@H](C)CO)C(=O)c2cc(NC(=O)Nc3cccc4ccccc34)ccc2O[C@H]1CN(C)C(=O)Nc1ccc(F)cc1	nt	1.1	nt	nt
SMILES	FXN GAA850 act	esBAF inh	MITF act	Wnt bcat act
CCCC#Cc1cnc2c(c1)C(=O)N([C@H](C)CO)C[C@H](C)[C@H](CN(C)C(=O)c1cccnc1)O2	nt	8.4	nt	nt
O=C(NCc1ccc(Cl)cc1)c1cnn2ccccc12	-0.1	59.8*	95.9*	9.4
CC(C)(C)N1C(=O)[C@H]2[C@@H](c3ccc(Br)cc3)N3C(=O)N(c4ccccc4)C(=O)[C@@]3(C)[C@H]2C1=O	12.0*	1.0	-16.8	-0.2
O=C(NCCc1ccccc1F)C(=O)Nc1nccs1	4.5	29.4	23.8	36.6*
CC(C)NC(=O)N(C)C[C@@H]1Oc2c(NC(=O)c3cnccn3)cccc2C(=O)N([C@H](C)CO)C[C@@H]1C	nt	1.6	nt	nt
C(=C\c1ccccc1)/C=N/Nc1nc2ccccc2[nH]1	4.5	nt	25.8	90.4*
CCOCCn1c(COc2ccc(C)cc2)nc2ccccc21	5.5	nt	41.8	28.1
C[C@@H]1CN([C@@H](C)CO)C(=O)c2cc(NS(C)(=O)=O)ccc2O[C@@H](C)CCCCO[C@@H]1CN(C)C(=O)CCCN(C)C	nt	-2.1	nt	nt
CCCC(=O)Nc1ccc(NC(=O)c2ccco2)c(OC)c1	5.8	63.3*	88.5*	15.5
CNC[C@H]1Oc2ccc(NC(=O)Nc3ccc4c(c3)OCO4)cc2CC(=O)N([C@H](C)CO)C[C@@H]1C	nt	-4.2	nt	nt
